Source: PubChem BioAssay (Tox21)
Inconclusive results are not listed. Active and inactive are the calls of the source. Unless noted, calls follow the shape of the dose curve; as a rule, active = well fitted curve in the direction sought with a large enough effect in the repeat runs; inconclusive = weak or mixed curves; inactive = no such curve, though single readings can be large; an effect the other way counts as inactive or inconclusive.

Columns and labels:
[1] = qHTS assay to identify small molecule antagonists of the glucocorticoid receptor (GR) signaling pathway - cell viability counter screen (AID 720693); also: nearly all actives have a fitted effect of over 55% in size; also: potency is read from the fitted curve at half-maximal effect
[2] = qHTS assay for identifying genotoxic compounds that show differential cytotoxicity against isogenic chicken DT40 cell lines with known DNA damage response pathways - Rev3 mutant cell line (AID 743014); also: nearly all actives have a fitted effect of over 55% in size; also: potency is read from the fitted curve at half-maximal effect
[3] = qHTS assay for identifying genotoxic compounds that show differential cytotoxicity against isogenic chicken DT40 cell lines with known DNA damage response pathways - Rad54/Ku70 mutant cell line (AID 743015); also: nearly all actives have a fitted effect of over 60% in size; also: potency is read from the fitted curve at half-maximal effect
[4] = qHTS assay to identify small molecule antagonists of the androgen receptor (AR) signaling pathway using the MDA cell line - cell viability counter screen (AID 743041; also: nearly all actives have a fitted effect of over 45% in size)
Procedure, shortened: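 Compound exposure lasted 16 h at 37C in MDA-kb2 AR-luc cells stimulated with R1881. Protease-based CellTiter-Fluor reagent was applied for the final 30 min and fluorescence measured.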

[5] = qHTS assay to identify small molecule antagonists of the androgen receptor (AR) signaling pathway - cell viability counter screen (AID 743033; also: nearly all actives have a fitted effect of over 45% in size; also: potency is read from the fitted curve at half-maximal effect)
[6] = biological target: Androgen receptor (Homo sapiens) (UniProt P10275); test: qHTS assay to identify small molecule agonists of the androgen receptor (AR) signaling pathway (AID 743036; active = well fitted activation curve with a large enough effect in the signal ratio in the repeat runs, with a control signal flat, not every such curve was filed as active; the % refers to the signal ratio)
Procedure, shortened: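 Activation was read as beta-lactamase FRET signal from LiveBLAzer B/G substrate, added for 2 h at room temperature. Before that, GeneBLAzer AR-UAS-bla GripTite (HEK293) cells had 16 h compound exposure at 37C.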

[7] = biological target: Androgen receptor (Homo sapiens) (UniProt P10275); test: qHTS assay to identify small molecule agonists of the androgen receptor (AR) signaling pathway using the MDA cell line (AID 743040; also: nearly all actives have a fitted effect of over 20% in size)
Procedure, shortened: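 Testing was done with the MDA-kb2 AR-luc line, a human breast carcinoma stably transfected with MMTV-luciferase containing AR and GR response elements. Cells were exposed 16 h at 37C before ONE-Glo luminescence detection.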

[8] = biological target: Androgen receptor (Homo sapiens) (UniProt P10275); test: qHTS assay to identify small molecule antagonists of the androgen receptor (AR) signaling pathway using the MDA cell line (AID 743042; also: nearly all actives have a fitted effect of over 55% in size)
Procedure, shortened: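 MDA-kb2 breast carcinoma cells carrying MMTV-luciferase (AR/GR responsive) were co-treated with compounds and the agonist R1881 for 16 h at 37C. Inhibition read as ONE-Glo luminescence; CellTiter-Fluor fluorescence measured in parallel for cytotoxicity.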

[9] = biological target: Androgen receptor (Homo sapiens) (UniProt P10275); test: qHTS assay to identify small molecule antagonists of the androgen receptor (AR) signaling pathway (AID 743035; active = well fitted inhibition curve with a large enough effect in the signal ratio in the repeat runs, not every such curve was filed as active; the % refers to the signal ratio; also: potency is read from the fitted curve at half-maximal effect)
Procedure, shortened: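 Quantitative HTS of the Tox21 10K library used HEK293 AR-UAS-bla cells stimulated with R1881 alongside compound for 16 h at 37C, followed by beta-lactamase FRET detection (LiveBLAzer B/G, 2 h, RT).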

[10] = qHTS assay for identifying genotoxic compounds that show differential cytotoxicity against isogenic chicken DT40 cell lines with known DNA damage response pathways - wild type cell line (AID 743012); also: nearly all actives have a fitted effect of over 60% in size; also: potency is read from the fitted curve at half-maximal effect
Procedure, shortened: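 Luminescent ATP viability signal (CellTiter-Glo, 30 min RT) recorded after wild type DT40 cells were incubated with compounds for 40 h at 37 C/5% CO2.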

Measured: Potency

Chain of Androgen receptor (Homo sapiens) (P10275 whole entry, looked up): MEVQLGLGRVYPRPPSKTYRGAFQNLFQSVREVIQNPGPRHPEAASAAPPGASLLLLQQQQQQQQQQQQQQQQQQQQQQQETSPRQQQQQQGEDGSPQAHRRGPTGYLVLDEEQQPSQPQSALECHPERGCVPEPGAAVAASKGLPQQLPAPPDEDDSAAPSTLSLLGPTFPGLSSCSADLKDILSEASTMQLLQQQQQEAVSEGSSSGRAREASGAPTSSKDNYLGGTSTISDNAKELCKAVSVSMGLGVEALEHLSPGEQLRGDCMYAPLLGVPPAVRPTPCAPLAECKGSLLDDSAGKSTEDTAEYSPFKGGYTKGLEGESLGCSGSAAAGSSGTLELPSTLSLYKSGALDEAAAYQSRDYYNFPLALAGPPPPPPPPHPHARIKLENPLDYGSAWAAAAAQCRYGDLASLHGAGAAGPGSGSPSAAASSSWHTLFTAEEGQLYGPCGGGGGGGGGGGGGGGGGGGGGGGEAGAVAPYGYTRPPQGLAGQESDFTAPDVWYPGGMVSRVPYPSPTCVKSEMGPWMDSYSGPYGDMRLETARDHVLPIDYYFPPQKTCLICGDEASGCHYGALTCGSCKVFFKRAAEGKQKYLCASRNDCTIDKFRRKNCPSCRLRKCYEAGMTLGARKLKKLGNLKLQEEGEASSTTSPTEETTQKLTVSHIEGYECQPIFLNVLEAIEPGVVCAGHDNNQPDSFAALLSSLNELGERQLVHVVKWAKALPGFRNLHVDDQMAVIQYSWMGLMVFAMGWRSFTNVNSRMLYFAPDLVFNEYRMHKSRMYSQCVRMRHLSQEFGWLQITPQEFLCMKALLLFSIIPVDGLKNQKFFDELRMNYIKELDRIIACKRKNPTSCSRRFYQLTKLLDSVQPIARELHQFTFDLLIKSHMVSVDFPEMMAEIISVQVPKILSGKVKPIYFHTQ

C/C=C\C/C=C/CCCCCCCCOC(C)=O
inactive: [1] | [4]
active: [2] 27.3 µM | [3] 24.3 µM

O=C1c2ccccc2C(=O)C1c1nc2ccccc2c(Br)c1O
inactive: [1] | [2] | [3] | [5] | [4]

O=C(OCC(O)CO)c1ccccc1Nc1ccnc2cc(Cl)ccc12 (centres undefined)
inactive: [1] | [5] | [6] | [7] | [4] | [8]

CN1C(=O)c2ccccc2C1=O
inactive: [1] | [4]
active: [2] 68.6 µM | [3] 61.1 µM

Cc1ccc(CO)cc1
inactive: [1] | [2] | [3] | [5] | [4]

C=COCC(C)C
inactive: [1] | [3] | [5] | [4]

COc1cc(N)c(Cl)cc1C(=O)NC1CCN(CCCOc2ccc(F)cc2)CC1OC (centres undefined)
inactive: [1] | [5] | [4]
active: [3] 12.7 µM

CC[N+](CC)(CCNC(=O)C(=O)NCC[N+](CC)(CC)Cc1ccccc1Cl)Cc1ccccc1Cl
inactive: [1] | [2] | [3] | [4]

C=CC(C)(CCC=C(C)C)OC(=O)CC(C)C (centres undefined)
inactive: [1] | [2] | [3] | [5] | [4]

CC1(C)O[C@@H]2C[C@H]3[C@@H]4C[C@H](F)C5=CC(=O)C=C[C@]5(C)[C@H]4[C@@H](O)C[C@]3(C)[C@]2(C(=O)CO)O1
inactive: [1] | [2] | [3] | [4]

CC(C)(c1ccccc1)c1ccccc1
inactive: [1] | [2] | [3] | [5] | [4]

CCC(C)COC(C)=O (centres undefined)
inactive: [1] | [2] | [3] | [5] | [4]

CCCCCCCCCI
inactive: [1] | [2] | [3] | [5] | [4]

CC(C)=CCC/C(C)=C/CC/C(C)=C/CCC(=O)OC/C=C(\C)CCC=C(C)C
inactive: [1] | [2] | [5] | [4]

O=C=Nc1ccc(Cl)c(Cl)c1
inactive: [1] | [3] | [5] | [4]

C[C@H]1c2cccc(O)c2C(O)=C2C(=O)[C@]3(O)C(O)=C(C(N)=O)C(=O)[C@@H](N(C)C)[C@@H]3[C@@H](O)[C@@H]21
inactive: [1] | [5] | [9] | [7] | [4] | [8]

Cc1ccc(C(C)(C)O)cc1
inactive: [1] | [3] | [5] | [4]

Cc1cccc(O)c1N
inactive: [1] | [5]

O=Cc1c2ccccc2c(Cl)c2ccccc12
inactive: [1] | [3] | [5] | [4]

C[C@@H]1CN(CCCn2c3ccccc3c3ccccc32)C[C@H](C)N1
active: [3] 9.44 µM
inactive: [1]

O=C1NCCN1CCO
inactive: [1] | [2] | [3] | [5] | [4]

CCC1NC(=O)c2cc(S(N)(=O)=O)c(Cl)cc2N1 (centres undefined)
inactive: [1] | [3] | [5] | [4]

Cc1ccccc1N=C(N)Nc1ccccc1C
inactive: [1] | [5] | [4]
active: [2] 30.1 µM

CC1(C)[C@@H](OC(=O)CCC(=O)O)CC[C@]2(C)[C@H]3C(=O)C=C4[C@@H]5C[C@@](C)(C(=O)O)CC[C@]5(C)CC[C@@]4(C)[C@]3(C)CC[C@@H]12
inactive: [1] | [2] | [3] | [4]

Cc1cc(=O)c2c(O)c3c(O)cc(=O)c4c3c3c(cc(O)c1c23)C(C)(C)C=4O
inactive: [5] | [4]
active: [1] 1.69 µM | [3] 1.06 µM

CC(C)C(O)(c1ccc(OC(F)(F)F)cc1)c1cncnc1 (centres undefined)
inactive: [1] | [5] | [4]
active: [2] 27.2 µM | [3] 48.4 µM

Cc1ccc(OC(=O)c2ccccc2O)cc1
inactive: [1] | [3] | [5] | [4]

Nc1nc2ccc([N+](=O)[O-])cc2s1
active: [2] 64.8 µM
inactive: [1] | [5] | [7] | [8]

O=C(O)CCC(=O)C(=O)O
inactive: [1] | [2] | [3] | [5] | [4]

CN1CCCN=C1COC(=O)C(O)(c1ccccc1)C1CCCCC1 (centres undefined)
inactive: [1] | [4]

CC(C)=CC(=O)C=C(C)C
inactive: [10] | [2] | [3] | [5] | [4]

O=C(Cn1ccnc1[N+](=O)[O-])NCCO
inactive: [10] | [2] | [3] | [5] | [9] | [6] | [7] | [4] | [8]

CC(C)Nc1cccnc1N1CCN(C(=O)c2cc3cc(NS(C)(=O)=O)ccc3[nH]2)CC1
inactive: [1] | [5] | [4]

O=C=Nc1cccc(C(F)(F)F)c1
active: [9] 48.6 µM
inactive: [1] | [6] | [7] | [4] | [8]

COC(=O)C1=C(C)NC(C)=C(C(=O)O[C@@H]2CCCN(Cc3ccccc3)C2)[C@@H]1c1cccc([N+](=O)[O-])c1
active: [10] 13.3 µM | [2] 21.1 µM | [3] 13.3 µM

CCOc1ccc(Cc2nccc3cc(OCC)c(OCC)cc23)cc1OCC
active: [10] 4.03 µM | [2] 5.07 µM | [3] 5.07 µM
inactive: [9] | [6] | [7] | [4]

Cc1cc2c(OCC(CNC(C)(C)C)OC(=O)c3ccccc3)cccc2[nH]1 (centres undefined)
inactive: [1] | [5] | [4]

O=c1[nH]ncc2ccccc12
inactive: [10] | [2] | [3] | [4]

CC(=O)[C@H]1[C@H](C#N)C[C@H]2[C@@H]3CC=C4C[C@@H](O)CC[C@]4(C)[C@H]3CC[C@@]21C
inactive: [5] | [4]
active: [10] 37.1 µM | [2] 37.1 µM

Brc1cc2ccccc2c2ccccc12
inactive: [1] | [5] | [4]

COc1ccccc1N1CCN(CC(O)COc2cccc3ccccc23)CC1 (centres undefined)
active: [10] 23.7 µM | [2] 29.8 µM | [3] 29.8 µM
inactive: [4]

CCCCCCCCOc1ccc(C(=O)O)cc1
inactive: [10] | [2] | [3] | [5] | [4]

CN(C)CCC=C1c2ccccc2C=Cc2ccccc21
active: [10] 8.41 µM | [2] 8.41 µM | [3] 10.6 µM
inactive: [4]

CCCCCCCCC(CCCCCC)C(=O)O (centres undefined)
inactive: [10] | [3] | [5] | [4]

CCOC(=O)c1ccc(OCCN2C[C@H](O)[C@@H](O)[C@H](O)[C@H]2CO)cc1
inactive: [10] | [2] | [3] | [5] | [4]

CC(CCC(=O)O)C(=O)O (centres undefined)
inactive: [10] | [2] | [3] | [5] | [4]

CCOC(=O)/C=C/C(=O)OCC
inactive: [10] | [2] | [3] | [5] | [4]

C[C@]12CC[C@@H]3c4ccc(O)cc4CC[C@H]3[C@@H]1CC[C@@H]2OC(=O)CCC1CCCC1
active: [10] 11.9 µM | [2] 24.3 µM | [3] 11.9 µM
inactive: [5] | [4]

CC(C)C=O
inactive: [1] | [5] | [4]

Oc1cc2c(cc1O)[C@H]1c3ccc(O)c(O)c3OC[C@@]1(O)C2
active: [10] 43.8 µM | [2] 22 µM | [3] 31 µM

CCCCCCCCCCCCCCN(CCO)CCO
active: [10] 2.43 µM | [2] 1.09 µM | [3] 2.43 µM | [5] 43.6 µM
inactive: [4]

Nc1ccc(N=Nc2ccccc2)c(N)c1
active: [10] 53.3 µM | [2] 53.3 µM | [3] 59.8 µM
inactive: [5] | [4]

CCCCC(CC)CN (centres undefined)
inactive: [6] | [7] | [4] | [8]
active: [10] 55.5 µM | [2] 62.3 µM | [3] 55.5 µM | [5] 44.5 µM

COc1ccccc1NC(=O)c1cc2ccccc2cc1O
inactive: [6] | [7] | [4]
active: [10] 43.3 µM | [2] 48.6 µM | [3] 30.6 µM | [5] 13.8 µM

O=c1[nH]c2ccc(Cl)cc2o1
inactive: [10] | [2] | [3] | [5] | [4]

C=C1c2cccc(O)c2C(O)=C2C(=O)[C@]3(O)C(O)=C(C(N)=O)C(=O)[C@@H](N(C)C)[C@@H]3[C@@H](O)[C@H]12
inactive: [10] | [2] | [3] | [5] | [4]

CCC(=O)C1CC(C(C)C)CC=C1C (centres undefined)
inactive: [10] | [2] | [3] | [5] | [9] | [6] | [7] | [4] | [8]

CC(C)=CCC1C(=O)N(c2ccccc2)N(c2ccccc2)C1=O
active: [10] 16.8 µM | [2] 16.8 µM | [3] 16.8 µM
inactive: [5]

COc1ccccc1N1CCN(CCCCNC(=O)c2ccc(-c3ccc(C(C)=O)cc3)cc2)CC1
inactive: [10] | [2] | [3] | [5]

O=c1c(O)c(-c2ccc(O)cc2)oc2cc(O)cc(O)c12
active: [10] 32.8 µM | [2] 11.6 µM | [3] 36.8 µM
inactive: [5] | [4]

Cc1cc(O)ccc1O
inactive: [10] | [2] | [3] | [5] | [4]

CC(=O)N/N=C/c1ccc([N+](=O)[O-])o1
inactive: [5] | [4]
active: [10] 11.9 µM | [3] 18.8 µM

CCOC(C)=O
inactive: [10] | [2] | [3] | [5] | [4]
